The campaign covered roughly 5,600 compounds. About 4,400 (79%) were called active. So high a share suggests a set chosen from earlier hits. Not all results are given here. Unmarked numbers belong to inactive results. Rule as the data show it: active = inhibition above about 27%; inactive = the rest.
Molecular target: Fructose-bisphosphate aldolase (Mycobacterium tuberculosis (strain ATCC 25618 / H37Rv)) (UniProt P9WQA3)
Test: M. tuberculosis aldolase blockers, biochemical, fluorescence, strain H37Rv, confirmation (AID 651616);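 also: 0% = vehicle wells and 100% = reference inhibitor wells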
Details: purified M. tuberculosis FBA, fluorescence read-out, at 1 µM, stronger effect = higher value

Sequence of Fructose-bisphosphate aldolase (Mycobacterium tuberculosis (strain ATCC 25618 / H37Rv)) (P9WQA3 whole entry, looked up): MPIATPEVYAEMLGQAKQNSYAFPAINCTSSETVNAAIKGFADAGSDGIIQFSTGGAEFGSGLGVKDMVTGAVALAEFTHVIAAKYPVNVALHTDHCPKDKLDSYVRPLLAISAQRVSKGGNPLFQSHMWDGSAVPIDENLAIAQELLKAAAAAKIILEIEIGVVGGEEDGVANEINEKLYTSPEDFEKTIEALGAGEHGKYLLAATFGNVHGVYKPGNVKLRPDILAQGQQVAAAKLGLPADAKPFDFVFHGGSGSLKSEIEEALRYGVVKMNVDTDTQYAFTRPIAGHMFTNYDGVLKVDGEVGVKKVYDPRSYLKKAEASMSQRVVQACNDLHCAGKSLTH

SMILES | inhibition
O=C1CC2(CCCCC2)Oc2ccc(OCC(=O)N3CCOCC3)cc21 | 4.05%
CN(C(=O)c1ccccn1)c1nnc(-c2ccccn2)s1 | 618% [above what the read-out allows, likely interference] (active)
CC(C)n1ncc2c(C(=O)NCc3ccccc3CN(C)C)cc(C3CC3)nc21 | 144% (active)
O=C(O)/C=C/c1cn(-c2ccccc2)nc1-c1cccs1 | 92.4% (active)
Cc1ccc(-c2nc(C#N)c(NCCCn3ccnc3)o2)cc1 | 41.3% (active)
COc1ccccc1-c1oc2ccccc2c1C#CCCCCO | 170% (active)
O=C(O)Cc1sc(-c2ccc(C(=O)O)cc2)nc1-c1ccccc1 | -7.84%
Cc1coc2c1c(C)cc1oc(=O)c(CC(=O)NCC(=O)N[C@H](C(=O)O)C(C)C)c(C)c12 | 52.1% (active)
O=C(NCCCN1CCOCC1)c1cnn2c(-c3ccccc3)cc(-c3ccccc3)nc12 | 96.2% (active)
CC(C)=NN1C(=O)c2ccccc2NC1(C)C | 178% (active)
OC[C@@H]1CN(Cc2cccs2)C[C@H](n2cnc3c(Nc4ccccc4)ncnc32)O1 | 90.6% (active)
COCCCn1c(C(=O)NC2CCCCC2)cc2c(=O)n3cccc(C)c3nc21 | 66.3% (active)
Cc1cccc2c1-c1sc(C(=O)NCCCN3CCc4ccccc4C3)cc1CO2 | 0.47%
COCCCNC(=O)/C(C#N)=C/c1c(N2CCCCCC2)nc2ccccn2c1=O | 60.9% (active)
O=C(c1cc(-c2ccco2)nc2ccccc12)N(Cc1nnc(-c2ccc(Cl)cc2)o1)C1CC1 | 120% (active)
CN(C)CCCn1c(N)c(C#N)c2nc(C#N)c(C#N)nc21 | 85.4% (active)
O=C(CN1C(=O)c2cccc3cccc(c23)C1=O)N1CCCCC1 | 70.8% (active)
Cc1ccc(-n2c(=O)c(C#N)cc3c(=O)n4ccccc4nc32)cc1C | 21.8%
CCOC(=O)c1c(-c2ccccc2)oc2ccc(OCC(N)=O)cc12 | 148% (active)
COc1nc(N=C(N)N)nc2c(C)cccc12 | 108% (active)
O=C1NC(c2cccc(Cl)c2)Nc2ccccc21 (stereo not drawn) | 102% (active)
Cn1cc(-c2ccccc2)cc(C#N)c1=O | 79.6% (active)
CCCC/C=C/c1cccc2nncn12 | 68.8% (active)
CC(C)n1c(-c2cccs2)nc2ccccc21 | 87% (active)
Cc1ccc(-c2nc3ccccc3[nH]c2=O)cc1 | 74.3% (active)

SMILES | inhibition
CCCc1cc(=O)n2[nH]c(C)c(-c3ccc(Cl)cc3)c2n1 | 123% (active)
Cc1nn(C)c(Oc2ccccc2)c1CCNS(=O)(=O)c1ccc(F)cc1 | 157% (active)
CCOC(=O)N1CCC(NC(=O)c2cnn3ccccc23)CC1 | 42.5% (active)
CC(C)(C)C(=O)Nc1cccc(-c2ccc[nH]2)n1 | 76.9% (active)
c1cc(-c2ccc3[nH]ccc3c2)n2ccnc2c1 | 79.6% (active)
COc1ccc2c3c(c(=O)oc2c1OCC(=O)C(C)(C)C)CCCC3 | 60.2% (active)
COc1cc2nc(N3CCN(C(=O)[C@@H]4CCCO4)CC3)nc(N)c2cc1OC | 109% (active)
COCCCn1c(CCC(=O)O)ccc1-c1ccc(F)cc1 | 46% (active)
O=C(NCCN1CCOCC1)c1ccc2c(c1)N(Cc1ccc(Cl)cc1)CCS2 | 56.6% (active)
CCOC(=O)COc1nc(C)cc(C(F)(F)F)c1C#N | 39.2% (active)
C=CCn1c(CCNC(=O)c2ccccc2F)nnc1SCC(=O)Nc1ccc(OC)cc1 | 586% [above what the read-out allows, likely interference] (active)
CCC1C(=O)c2ccccc2N(C)C1=O (stereo not drawn) | 7.44%
CCCC1OC23CCCCC2C(C#N)(C#N)C1(C#N)C(=N)O3 (stereo not drawn) | -0.85%
COc1ccc(C2CC(c3cccs3)=NN2c2ccc(F)cc2)cc1OC (stereo not drawn) | 101% (active)
COc1ccc2oc(=O)c(C(=O)NCc3ccccn3)cc2c1 | 10.3%
O=C(CCc1ccccc1)Nc1cccc(-c2nnc(-c3ccco3)o2)c1 | 91% (active)
CCc1c(C)c2ccc(OC3CCCCC3=O)cc2oc1=O (stereo not drawn) | 99.7% (active)
CC(C)(C)OC(=O)NNc1c2ccccc2nc2ccccc12 | -3.52%
Cc1cc(=O)n2[nH]c(-c3cccc(Cl)c3)cc2n1 | 107% (active)
CC(C)(C)Nc1c(-c2cccs2)nc2ccccn12 | 146% (active)
CCN1CCN(C(=O)c2cc3cc4ccc(OC)cc4nc3s2)CC1 | 96.2% (active)
CC(C)c1nc(N2CCOCC2)c(C#N)c2c1COC(C)(C)C2 | 37.2% (active)
CC(C)Cn1c(N)c(C(=O)NCc2cccs2)c2nc3ccccc3nc21 | 41.1% (active)
Cc1cc(C)c2c(n1)sc1c(=O)n(-c3ccccc3)c(=O)[nH]c12 | 75.8% (active)
CCOC(=O)N1CCN(C(=O)c2cc3c(ccc4ccccc43)oc2=O)CC1 | 4.05%

SMILES | inhibition
CC1(C)Cc2c(C#N)c(SCc3nc4ccccc4[nH]3)nc(N3CCOCC3)c2CO1 | -3.68%
COc1ccccc1NC(=O)COc1ccc(C(=O)OCC(=O)N(C(C)C)C(C)C)cc1OC | 0.36%
CCOc1c2ccc(C(=O)NCc3ccc4c(c3)OCO4)cc2nn1C | 107% (active)
COc1ccccc1C(=O)Nc1ccc(OCC(=O)N2CCCCC2)cc1 | 183% (active)
COc1ccc(-n2cc(CNC3CCOCC3)c(-c3cccc(F)c3)n2)cc1 | 18.8%
CCOC(=O)CSc1nc2c(c(=O)n(Cc3ccccc3Cl)c(=O)n2C)n1C | 48.6% (active)
CCOC(=O)c1cc2cc(C)ccc2[nH]1 | 50.4% (active)
CCOC(=O)c1[nH]c2ccc(OC)cc2c1NC(=O)N1CCOCC1 | 130% (active)
CCOc1c2ccc(C(=O)NC3CCCc4ccccc43)cc2nn1CC (stereo not drawn) | 21.6%
O=C1OCCN1C(=O)[C@H]1[C@H](c2ccc(F)cc2)C(c2ccccc2)=NN1c1ccc(Br)cc1 | 65.6% (active)
CC1(C(=O)NCc2ccco2)Cc2c(-c3ccc4c(c3)OCO4)ccnc2O1 (stereo not drawn) | 7.76%
CC(OC(=O)c1ccccc1NCCO)C(=O)Nc1ccnn1C(C)C (stereo not drawn) | 81.6% (active)
COc1ccc(-c2oc3ncnc(NCCCO)c3c2-c2ccc(OC)cc2)cc1 | 51.9% (active)
O=C(CCC(=O)N/N=C/c1ccc(Br)o1)N/N=C/c1ccc(Br)o1 | 110% (active)
Cc1ccc(C2Nc3ccccc3C(=O)N2CCN2CCNC2=O)cc1 (stereo not drawn) | -6.16%
COC(=O)COc1cc(C)cc2oc(=O)c3c(c12)CCCC3 | 124% (active)
COc1ccc2c(c1)cc1n2CCN=C1NN | 108% (active)
CC(C)OCCCNc1ncnc2c1[nH]c1ccc(F)cc12 | 132% (active)
CC(=O)N1C(=O)/C(=C2\SC(=S)N(NC(=O)c3ccc(O)cc3)C2=O)c2ccccc21 | 10.4%
COc1ccc(-c2cc(C(=O)Nc3ccccc3O)c3ccccc3n2)cc1 | 133% (active)
CC1=CC2=NC(=O)CC(C)(C(=O)N(CC(=O)NC(C)(C)C)Cc3ccccc3)N2C=C1 (stereo not drawn) | 4.13%
CCCS(=O)(=O)Nc1c(C(=O)O)[nH]c2ccccc12 | 54.9% (active)
CCCCNc1c(-c2cccc(Sc3ccc(OC)cc3)c2)nc2ccccn12 | 35.1% (active)
Cc1ccsc1C(=O)N[C@@H](C)c1nnc2ccccn12 | 125% (active)
CCCc1nc2oc3c(=O)[nH]cnc3c2c2c1COC(C)(C)C2 | 108% (active)

SMILES | inhibition
Cc1ccc2nc(/C(C#N)=C\c3ccc(OC(=O)c4cccs4)cc3)[nH]c2c1 | 53.5% (active)
Cc1c(CCC(=O)O)c(=O)oc2cc(OCc3ccc(Br)cc3)ccc12 | 4.1%
O=C(NCCN1CCOCC1)c1cc(-c2cccs2)nc2ccccc12 | 8.64%
COCc1cc(=O)[nH]c2cc(NC(=O)C(F)(F)F)c(C)cc12 | 73% (active)
COc1cc(OC)cc(C(=O)Nc2ccc(-c3nc4ccccc4o3)c(O)c2)c1 | 148% (active)
CCC(=O)Nc1ccc2nn(-c3ccc(F)cc3)nc2c1 | 88% (active)
CCSc1nnc(-c2cc3c(s2)-c2ccccc2CC3)o1 | 76.8% (active)
Cc1ccc(-c2nc3ccccc3c(=O)n2-c2ccc(Br)cn2)cc1 | 98.1% (active)
CCCn1c(=O)c(-c2ccccc2)c(O)c2ccccc21 | 94.4% (active)
COCc1cc(=O)n2[nH]c(C)c(-c3ccccc3)c2n1 | 50.6% (active)
CCN1CCc2c(C#N)c(NCc3ccccc3)nc(NCCO)c2C1 | 175% (active)
COC(=O)CSc1nc(C)c2ccc(OC)cc2n1 | -3.91%
Cc1nc2ccc(NC(=O)N3CCC(c4ccccc4)C3)cc2nc1C (stereo not drawn) | 98.1% (active)
Cn1cccc1-c1nc2ccccc2n1C | 13.3%
C=CCn1cc(-c2cccc(C(F)(F)F)c2)cc(C#N)c1=O | 0.59%
N#CC1(Nc2ccc3c4c(cccc24)CC3)CCCCC1 | 119% (active)
CCN(CC)c1ccc2cc(C(=O)O)c(=O)oc2c1 | 22.1%
CCCNC(=O)c1c(N)n(-c2ccc(S(N)(=O)=O)cc2)c2nc3ccccc3nc12 | 25.9%
CC(=O)c1sc2nc(SCC(=O)N3CCCCC3)[nH]c(=O)c2c1C | 76.2% (active)
COC(=O)c1cc(-c2cccs2)nc2ccccc12 | 136% (active)
CCc1cc(=O)oc2cc(C)cc(OCC(=O)N3CCC[C@@H]3C(=O)O)c12 | 83.3% (active)
Cc1cc(OCc2cc(C(=O)O)oc2C)c2c3c(c(=O)oc2c1)CCCC3 | 151% (active)
CCOC(=O)Cc1c(C)nc2c(C#N)c(C)nn2c1C | 63.7% (active)

Reference: PubChem BioAssay AID651616 (The Scripps Research Institute Molecular Screening Center, 2012)
